Source: PubChem
TGFb inhibitor: blocks TGF-b signaling; HepG2 CAGA-GFP TGF-b/SMAD3 reporter, GFP fluorescence, 18 h; TGF-beta stimulated, 500 pg/mL final; Potency, µM (titrated, usually from 46.1 µM), inactives show at the highest dose activity, negative = inhibition, hits mostly inhibitors; hit rate 1.2% among 410,000; further: on the % scale 0 is the no-effect control and ±100 the full control effect; nearly all actives have a fitted effect of over 65% in size
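Inhibition of TGF-beta-driven CAGA-GFP reporter expression in HEPG2 cells is measured by cellular GFP fluorescence after 18 h stimulation with 500 pg/mL recombinant TGF-beta in 1% FBS medium at 37 degrees C.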
Nrf2 block: Nrf2 pathway inhibition; A549 ARE-Fluc reporter, luciferase luminescence, 18-24 h; Potency, µM (series often up to 46 µM), for inactives: at the highest dose activity change, negative = inhibition, hits mostly inhibitors; hit rate 2.1% among 360,000; AID 504444; further: on the % scale 0 is the no-effect control and ±100 the full control effect; nearly all actives have a fitted effect of over 60% in size
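In this cell-based qHTS, ARE-driven firefly luciferase in A549 cells reports Nrf2 activity; the luminescent signal after BugLite lysis is the measured value, with a prior CellTiter-Fluor read for cell health.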
ATXN2 expr inh: reduces ATXN2 reporter expression in HEK-293 cells; hit rate 0.72% among 360,000; Potency, µM (highest dose often 57 µM), inactives show at the top dose activity change, negative = inhibition, hits mostly inhibitors; HEK-293 ATXN2-luciferase reporter, luminescence, 24 h; AID 1745845; further: on the % scale 0 is the no-effect control and ±100 the full control effect; nearly all actives have a fitted effect of over 55% in size
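ATXN2-luciferase reporter cells (luciferase flanked by upstream and downstream ATXN2 gene portions) were treated 24 h at 37 °C with compounds at up to 57 uM. SteadyGlo luminescence gave expression; GF-AFC fluorescence gave viability.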
ATXN viability: reduces viability in counter-screen for ATXN expression inhibitors; AID 651635; Potency, µM (top dose mostly 56.7 µM), actives largely listed as cytotoxic; S2 cells (HEK-293 line with an ATXN2-luciferase reporter) viability, CellTiter-Fluor protease fluorescence, 24 h; hit rate 0.49% among 400,000; further: nearly all actives have a fitted effect of over 40% in size
A549 tox: kills or reduces viability of A549 cells in Nrf2 counter-screen | A549 ARE-Fluc cells, CellTiter-Fluor viability, 18-24 h | Potency, µM (highest dose often 46 µM), without a hit: top-dose activity change, negative = cytotoxicity, hits mostly inhibitors | hit rate 0.16% among 390,000; further: on the % scale 0 is the no-effect control and ±100 the full control effect
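A549 ARE-Fluc cells in 5% FBS OPTI-MEM, 5000 cells/well, rested 2 h then exposed to compounds in concentration-response for 18-24 h at 37 °C. Viability by CellTiter-Fluor fluorescence (Ex 405/Em 525) after 30 min; luciferase luminescence (BugLite, 15 min, RT) read afterwards.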
HepG2 tox-1: counter-screen for TGF-b inhibitors: cytotoxicity in HepG2 cells | HepG2 CAGA-GFP viability, ATP luminescence, 18 h | hit rate 0.76% among 410,000 | AID 588856 | Potency, µM (doses to about 46.1 µM), for the others: at the top dose activity change, negative = cytotoxicity, actives largely listed as cytotoxic
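CellTiter-Glo luminescence gave cytotoxicity after 18 hours at 37 degrees C. The cells were HepG2 CAGA-GFP in 1% FBS DMEM, stimulated with 500 pg/mL TGF-beta after compound addition. %Activity was normalised to no-cell wells (complete cell-killing) and DMSO (no toxicity), and curves were fitted and classified.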
TGFb CAGA inh: confirmation of TGF-b signaling inhibitors in HepG2 reporter cells; hit rate 63% among 1,600; shares compounds with TGFb inhibitor; HepG2 CAGA-GFP TGF-b reporter, GFP fluorescence, 18 h; cells stimulated with TGF-beta, 500 pg/mL; Potency, µM (doses to about 46.1 µM), for inactives: top-dose activity, negative = inhibition, most hits filed as inhibitors; further: on the % scale 0 is the no-effect control and ±100 the full control effect; nearly all actives have a fitted effect of over 65% in size
HepG2 tox-2: counter-screen for TGF-b inhibitors: cytotoxicity in HepG2 cells. shares compounds with TGFb inhibitor. HepG2 CAGA-GFP viability, ATP luminescence, 18 h; cells stimulated with TGF-beta, 500 pg/mL. Potency, µM (doses to about 46.1 µM), inactives show at the highest dose activity, negative = cytotoxicity, most hits filed as inhibitors. hit rate 27% among 1,600. AID 720535; further: on the % scale 0 is the no-effect control and ±100 the full control effect; nearly all actives have a fitted effect of over 70% in size
TGFb CCL64 inh: blocks TGF-b signaling in CCL64 reporter cells; shares compounds with TGFb inhibitor; CCL64 CAGA-GFP reporter, TGF-b stimulated, GFP fluorescence, 18 h; Potency, µM (titrated, usually from 46.1 µM), without a hit: top-dose activity, negative = inhibition, hits mostly inhibitors; hit rate 41% among 1,600; AID 720536; further: nearly all actives have a fitted effect of over 65% in size
TGFb COP inh: blocks TGF-b signaling in HepG2 COP reporter; shares compounds with TGFb inhibitor; hit rate 3% among 1,600; Potency, µM (highest dose often 46.1 µM), inactives show top-dose activity, negative = inhibition, actives largely listed as inhibitors; HepG2 COP-GFP TGF-b reporter, GFP fluorescence, 18 h; cells stimulated by added recombinant TGF-beta; further: nearly all actives have a fitted effect of over 70% in size
Starred values were filed as active, the others as inactive; i = inactive; ? = inconclusive; / = not tested or not shown; ! = repeats disagree. Rows were chosen to be rich in hits. Some 3.8% of all compounds tested hit in one or more screens of this group. The call rests on the fitted dose curve; in most records, active means well fitted curve in the direction sought with a large enough effect; inconclusive means small, poorly fitted or top-dose-only effect, or another doubt; inactive means no such curve, though single readings can be large; an effect the other way counts as inactive or inconclusive. Potency means the concentration at half of the fitted maximal effect.

SMILES	TGFb inhibitor	Nrf2 block	ATXN2 expr inh	ATXN viability	A549 tox	HepG2 tox-1	TGFb CAGA inh	HepG2 tox-2	TGFb CCL64 inh	TGFb COP inh
N#Cc1cn(C2OC(CO)C(O)C2O)c2ncnc(N)c12 (stereo unspecified)	0.1µM*	?	?	?	?	-36%	0.23µM*	0.15µM*	0.1µM*	12%
NC(=S)c1cn(C2OC(CO)C(O)C2O)c2ncnc(N)c12 (stereo unspecified)	0.32µM*	?	/	?	?	-37%	0.26µM*	0.16µM*	0.46µM*	44%
CSc1ncc(C(=O)Nc2ccc(Cl)cc2C(=O)c2ccccc2)c(C)n1	0%	-16%	1%	i	11%	-14%	/	/	/	/
Cc1cccc(N2C(=O)NC(=O)/C(=C/c3ccc([N+](=O)[O-])o3)C2=O)c1	0%	16%	-4%	i	?	-30%	/	/	/	/
NC1=C(Br)C(=O)c2ccccc2C1=O	5.6µM*	?	?	?	?	5.6µM*	5.2µM*	8.2µM*	9.2µM*	?
c1ccc2c(CN3CCCCCCC3)c[nH]c2c1	?	1%	-10%	?	-3%	-26%	21µM*	23µM*	8.2µM*	-4%
CCOC(=O)c1c(C)n(Cc2ccccc2)c2ccc(OCC(O)Cn3nc(C)cc3C)cc12 (stereo unspecified)	14µM*	?	-18%	?	-14%	-10%	21µM*	?	15µM*	40%
CCOC(=O)[C@]12Cc3cc(OC)ccc3[C@H]1N(Cc1ccccc1)C(=O)c1ccccc12	?	?	?	?	-20%	-13%	/	/	/	/
NC(=O)c1c(Br)n(C2OC(CO)C(O)C2O)c2ncnc(N)c12 (stereo unspecified)	1.4µM*	?	21µM*	?	?	-18%	2.1µM*	?	?	20%
Cc1cc(NC(=O)COC(=O)c2c(C)nn(Cc3ccccc3)c2C)no1	?	-22%	-5%	i	2%	1%	/	/	/	/
COc1ccc(N2C(=O)/C(=C/c3ccc(N(C)C)o3)C(=O)NC2=S)cc1	32%	0%	7%	?	?	15%	/	/	/	/
CCc1c(C(=O)C(N)=O)c2c(OCC(=O)O)cccc2n1Cc1ccccc1	/	/	-2%	/	/	/	/	/	/	/
COC(=O)C1=C(c2ccc(-c3ccccc3)c(F)c2)C[C@@H]2CC[C@H]1N2C(=O)N1CCOCC1	-21%	?	?	?	0%	-12%	/	/	/	/
Oc1ccccc1-[n+]1c(-c2ccccc2)cc(-c2ccccc2)c(O)c1-c1ccccc1	11µM*	0%	-4%	i	-9%	-26%	?	?	23µM*	-4%
COc1ccc(-[n+]2c(-c3ccccc3)cc(-c3ccccc3)cc2-c2ccccc2)cc1	?	?	?	?	?	-36%	/	/	/	/
O=C1NCN(c2ccccc2)C12CCN(C(c1cc3ccccc3o1)c1nnnn1C1CCCCC1)CC2 (stereo unspecified)	10µM*	/	?	?	/	-111%	18µM*	?	23µM*	?
CC1CC(C)(O)CC(C(O)CC2CC(=O)NC(=O)C2)C1=O (stereo unspecified)	0.32µM*	0.58µM*	?	?	?	-3%	0.13µM*	?	0.26µM*	35%
CNc1ccc2oc(C[C@H]3O[C@@]4(CC[C@H]3C)O[C@H]([C@H](C)C(=O)c3ccc[nH]3)[C@H](C)C[C@H]4C)nc2c1C(=O)O	5µM*	1.2µM*	8.9µM*	7.1µM*	3.7µM*	7.1µM*	2.1µM*	1.5µM*	1µM*	6.5µM*
CCN(CCCl)c1cc(CN(C)C)cc(NC(=O)c2ccc(C(=O)Nc3cc(CN(C)C)cc(N(CC)CCCl)c3)cc2)c1	4µM*	2.9µM*	0.71µM*	/	13µM*	-104%	1µM*	1µM*	1µM*	?
O=C1NCN(c2ccccc2)C12CCN(C(CCc1ccccc1)c1nnnn1-c1ccc3c(c1)OCCO3)CC2 (stereo unspecified)	13µM*	/	0%	?	/	4%	?	-7%	4.1µM*	6%
